# Assay results taken from paper PMC8384837, “Expanding the binding specificity for RNA recognition by a PUF domain”.
# Key:
# Experiment in all cases: yeast three-hybrid, YBZ-1, SC-Leu-His + 0.5 mM 3-AT, 4 days
# Conditions in all cases: tags: N-Gal4 AD-HA kept; label: inside an RPR1-promoter hybrid RNA with tandem MS2 sites; ssRNA
# PUM1 PUF domain R2-GWD = PUM1 PUF domain R2-GWD (Homo sapiens, UniProt Q14671 828-1176, N899G;Y900W;Q903D)
# Procedure, shortened: (§1)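 The interaction score is the logarithmic change in variant frequency from input to selection. It uses log2, with a pseudocount of 1 for absent variants, and frequencies came from PCR-amplified, Illumina-sequenced repeat regions. The libraries were Pumilio-1 PUF domains randomized at the three base-contacting residues per repeat, co-expressed with matching RNA elements in strain YBZ-1 (LexA–MS2 coat fusion, HIS3 reporter). Plating lasted four days on SC-Leu (input) or SC-Leu-His + 0.5 mM 3-AT (selection).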
# PUM1 PUF domain R1-TSR = PUM1 PUF domain R1-TSR (Homo sapiens, UniProt Q14671 828-1176, S863T;R864S;Q867R)
# Procedure, shortened: as §1
# PUM1 PUF domain R4-MPG = PUM1 PUF domain R4-MPG (Homo sapiens, UniProt Q14671 828-1176, N971M;H972P;Q975G)
# Procedure, shortened: as §1
sequence,measurement,setting,value
GGCUAGAACUAGUGGAUCCCCCGGCGCCCGGCGGCUCGAGCCCGGGUAAGUGUAAAAAGUCUGCAUGCCGCCGGGCGCCAUGCCUGCAGGUCGACUCUAGAAAACAUG,binding signal,PUM1 PUF domain R2-GWD,3.74 log2 enrichment (interaction score)
GGCUAGAACUAGUGGAUCCCCCGGCGCCCGGCGGCUCGAGCCCGGGUAAGUGUAAAUCGUCUGCAUGCCGCCGGGCGCCAUGCCUGCAGGUCGACUCUAGAAAACAUG,binding signal,PUM1 PUF domain R1-TSR,2.68 log2 enrichment (interaction score)
GGCUAGAACUAGUGGAUCCCCCGGCGCCCGGCGGCUCGAGCCCGGGUAAGUGUAUAUAGUCUGCAUGCCGCCGGGCGCCAUGCCUGCAGGUCGACUCUAGAAAACAUG,binding signal,PUM1 PUF domain R4-MPG,2.39 log2 enrichment (interaction score)
